# CBFb RUNX1 block = qHTS Assay for Compounds Blocking the Interaction Between CBF-beta and RUNX1 for the Treatment of Acute Myeloid Leukemia; Runt-related transcription factor 1 (Homo sapiens) + Core-binding factor subunit beta …; AlphaScreen CBFb-His/RUNX1-biotin binding, biochemical; Potency, µM (doses to about 59.8 µM), inactives show top-dose activity, negative = inhibition, most hits filed as inhibitors; 230,000 tested, under 10 active; AID 1477, 2009; note: % of control where 0% means no effect
#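 Room-temperature protein-protein interaction test with 30 nM each of His-tagged CBF-beta and biotinylated RUNX1, 15 min with compound, then 90 min with nickel plus streptavidin beads. Signal read in AlphaScreen mode.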
# RORgamma inh = qHTS for inhibitors of ROR gamma transcriptional activity; Nuclear receptor ROR-gamma (Mus musculus), P51450; Drosophila S2 Gal4-RORgamma UAS-luciferase reporter, 20 h; Potency, µM (top dose mostly 53.6 µM), without a hit: top-dose activity change, negative = inhibition, actives largely listed as inhibitors; actives 5.4% (n = 310,000); note: potency is the fitted concentration of half-maximal effect; % is set by controls: 0 for no effect and ±100 for the full control effect; nearly all actives have a fitted effect of over 60% in size
# Target sequence (P51450 whole entry, looked up, the tested form may be a part): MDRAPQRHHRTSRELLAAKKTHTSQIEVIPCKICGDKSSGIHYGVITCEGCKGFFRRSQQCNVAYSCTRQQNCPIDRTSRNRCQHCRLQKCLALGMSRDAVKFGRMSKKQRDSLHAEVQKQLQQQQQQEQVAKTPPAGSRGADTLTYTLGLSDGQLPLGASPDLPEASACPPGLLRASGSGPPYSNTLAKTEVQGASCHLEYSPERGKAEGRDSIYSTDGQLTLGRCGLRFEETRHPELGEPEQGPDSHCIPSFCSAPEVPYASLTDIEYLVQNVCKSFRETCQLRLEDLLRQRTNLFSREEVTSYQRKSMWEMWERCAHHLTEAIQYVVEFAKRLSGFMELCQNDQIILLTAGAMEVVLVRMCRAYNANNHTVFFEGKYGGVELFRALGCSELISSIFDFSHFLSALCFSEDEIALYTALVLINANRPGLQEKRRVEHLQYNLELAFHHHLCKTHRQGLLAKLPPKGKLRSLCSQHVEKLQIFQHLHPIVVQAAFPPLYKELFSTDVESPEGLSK
#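 Compounds are pin-transferred onto Drosophila Schneider cells expressing a copper-inducible Gal4–ROR gamma transactivation domain fusion. After 1 hr, copper sulfate is added to 700 uM final; luciferase is read 20 hr later.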
# MBNL1-CUG inh = qHTS Assay for Inhibitors of MBNL1-poly(CUG) RNA binding. TR-FRET MBNL1-His/biotin-(CUG)12 binding, 665/545 ratio. actives 0.036% (n = 280,000). Potency, µM (doses to about 57.5 µM), for inactives: at the top dose activity change, negative = inhibition, actives largely listed as inhibitors. AID 2675, 2010. Muscleblind-like protein 1 (Homo sapiens), Q9NR56; active = well fitted inhibition curve with a large enough effect in the signal ratio, with a control signal flat, not every such curve was filed as active; inconclusive = small, poorly fitted or top-dose-only effect, or effect the other way, or a change in a side signal; inactive = no such curve, though single readings can be large or run the other way; the % refers to the signal ratio; note: potency is the fitted concentration of half-maximal effect; % is set by controls: 0 for no effect and ±100 for the full control effect
#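 Compounds (final 92 nM to 58 uM) are added to His-tagged MBNL1 and biotin-(CUG)12, then terbium anti-His antibody and streptavidin-XL665 (5 nM final). After 60 min at room temperature, the 665/545 nm ratio is read.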
# VP16 counter = VP16 counterscreen qHTS for inhibitors of ROR gamma transcriptional activity. Drosophila S2 Gal4-VP16 UAS-luciferase, luminescence, 20 h. Potency, µM (highest dose often 53.6 µM), for the others: at the top dose activity, negative = inhibition, most hits filed as inhibitors. actives 3.5% (n = 310,000). AID 2546, 2010;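 note: Gal4-VP16 expression switched on by copper sulfate through the metallothionein promoter; potency is the fitted concentration of half-maximal effect; % is set by controls: 0 for no effect and ±100 for the full control effect; nearly all actives have a fitted effect of over 50% in size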
# Six1-Eya2 inh = qHTS Assay for Inhibitors of the Six1/Eya2 Interaction. AID 651725, 2012. activity change, % (test concentration not listed). actives 0.56% (n = 360,000). AlphaScreen GST-Six1/His-Eya2 binding, biochemical; active compounds read low. Homeobox protein SIX1 (Homo sapiens) + Protein phosphatase EYA2 (Homo sapiens), …; in the data active = activity change below about -65%; inconclusive = mostly about -30% to -63%; note: % is set by controls: 0 for no effect and ±100 for the full control effect
#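 Homogeneous AlphaScreen proximity assay pairing GST-Six1 with His-tagged Eya2 (added as 5X mix: 250 nM and 500 nM) in 50 mM Tris pH 8.0, 300 mM NaCl, 1 mM TCEP. Glutathione donor and nickel acceptor beads; 1 h, 37 °C, dark.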
# CtBP-E1A blk = qHTS Assay for Inhibitors of the CtBP/E1A Interaction | AlphaScreen GST-E1A/His-CtBP binding, 1536-well; active compounds read low | actives 0.49% (n = 340,000) | activity change, % (concentration not given with the values); in the data active = activity change below about -65%; inconclusive = mostly about -30% to -63%; note: % is set by controls: 0 for no effect and ±100 for the full control effect
#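 Protein mix (5X: 125 nM each GST-E1A, His-CtBP) was incubated with pinned compound 2 h at 37 deg C in dark, in 50 mM Tris pH 8.0 buffer with 300 mM NaCl. Glutathione donor and nickel acceptor beads followed; AlphaScreen signal read after 1 h.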
# * marks the source's active call; other numbers are inactive results; u = inconclusive; x = no result given; [ ] = remark or other dose. This is a sample that favours compounds with a hit; in the whole collection about 5.5% have one here. Unless noted, calls come from the whole dose curve; as a rule, active = well fitted curve in the direction sought with a large enough effect; inconclusive = small, poorly fitted or top-dose-only effect, or another doubt; inactive = no such curve, though single readings can be large; an effect the other way counts as inactive or inconclusive.
SMILES,CBFb RUNX1 block,RORgamma inh,MBNL1-CUG inh,VP16 counter,Six1-Eya2 inh,CtBP-E1A blk
CCN(CC)c1ccc(-c2n[nH]c(=S)n2-c2ccccc2)cc1,-1%,1.6µM*,10%,-17%,-13,-10
COCCCNC(=S)NNC(=S)Nc1ccccc1,4%,u,-10%,-8%,5,3
CN(C)c1ccc(/C=N/N=C/c2ccccc2O)cc1,5%,7.9µM*,11%,u,-2,4
CSCCNC(=O)C1(C)CCN1C(=O)c1sccc1C (configuration not stated),x,x,x,x,3,1
CC12CCC3C(CCC4CC(O)CCC43C)C1CC=C2c1ccccc1 (configuration not stated),0%,8%,x,-5%,x,x
C[C@@H]1CC2(OC3C[C@@]4(C)C5=CC[C@H]6C(C)(C)C(O[C@@H]7OC[C@@H](O)[C@H](O)[C@H]7O)CC[C@@]67C[C@@]57CC[C@]4(C)C31)OC(O)C1(C)OC21 (some centres not stated),-4%[21.7 µM],-8%,x,-13%,x,x
CCCCC(=O)Nc1ccc(C(=O)N(CC)c2ccccc2C)cc1,4%,2.2µM*,5%,-1%,10,-18
CCN(C(=O)CSc1nnc(SC)s1)c1c(N)n(Cc2ccccc2)c(=O)[nH]c1=O,x,x,x,x,5,13
COc1ccc(S(=O)(=O)Nc2ccc(Oc3ccsc3C(=O)O)cc2)cc1,x,5%,-12%,2%,2,x
Brc1ccc(CSc2nccn2-c2ccccc2)cc1,u,14µM*,-1%,-1%,-28,-21
Cc1ccc(C)c(/C=N/NC(=S)NC(C)C)c1,-16%,2.2µM*,x,3.2µM*,6,1
FC(F)Oc1ccccc1NC(=S)NCCc1ccccc1,x,x,x,x,7,2
Nc1nn2c(C(F)(F)F)cc(=O)[nH]c2c1N=Nc1cccc(F)c1,u,10µM*,5%,-16%,-17,-6
O=C(Nc1nccs1)c1ccc(Cl)cc1[N+](=O)[O-],-9%,10µM*,u,u,-2,12
Cc1ccc(C)c(N(C)C(=O)c2ccc3c(=O)n4c(nc3c2)CCCCC4)c1,x,9%,7%,3%,1,x
Cc1nnc(N/N=C/c2ccc(-c3ccccc3F)o2)n1N,1%,7.9µM*,u,u,-20,-27
Cc1ccc(Cc2ccc(C(=O)NNC(N)=S)o2)cc1,1%,10µM*,-8%,-16%,-1,2
COc1ccc(CN2C(=S)NC(C)(C)CC2(C)O)cc1 (configuration not stated),1%,13µM*,-10%,u,-14,-15
CCc1ccc2c(c1)NC(=O)C2(C)Cc1ccccc1 (configuration not stated),x,x,x,x,0,2
CC1CCN(c2nc(-c3ccncc3)nc3ccccc23)CC1,4%,11µM*,7%,u,-1,-6
CCOC(=O)c1[nH]cnc1C(=O)NC1CCN(C(=O)OC(C)(C)C)CC1,x,x,x,x,-4,2
CCn1cc(S(=O)(=O)CC(=O)Nc2ccc3c(c2)OCCO3)c2ccccc21,0%,11%,2%,0%,-1,-2
CN(C)c1nc(NCc2ccccc2)nc(N/N=C/c2ccc(Br)cc2)n1,-5%,2.8µM*,5%,13µM*,-2,x
CN(C)c1ccc(C=Nc2ccccc2C(N)=O)cc1,7%,u,-7%,10µM*,-3,-1
O=C(N/N=C(\Cc1ncc[nH]1)c1ccccc1)c1ccccc1,-2%,11µM*,4%,-9%[10 µM],x,x
